Test [1] deals with Luciferin 4-monooxygenase (Photinus pyralis) (UniProt P08659). The experiment in a line: qHTS assay to identify small molecule inhibitors of firefly luciferase (AID 1224835). Also: nearly all actives have a fitted effect of over 25% in size. Also: potency is read from the fitted curve at half-maximal effect. As to activity change, negative = inhibition: series mostly up to about 120 µM. The method in brief:
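Biochemical qHTS: compounds run as interplate titrations against purified firefly enzyme, with D-luciferin and ATP each at its KM concentration. Light output recorded by CCD imaging.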

Test [2] can be described thus: qHTS assay to identify small molecule agonists of the constitutive androstane receptor (CAR) signaling pathway - cell viability counter screen (AID 1224836). Also: series mostly up to about 92 µM; nearly all actives have a fitted effect of over 45% in size. In short, it runs like this:
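Double-stable HepG2 hepatoma cells (hCAR plus CYP2B6-2.2kb) are treated for 23 h at 37 C with test compounds in 15-point concentration series. PK11195 at 0.75 uM final is co-added. Cell viability is quantified by CellTiter-Fluor.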
A general note: Quantitative high-throughput screening tests each substance at several concentrations.

The nature of test [3]: qHTS assay to identify small molecule antagonists of the constitutive androstane receptor (CAR) signaling pathway - cell viability counter screen (AID 1224837). Also: nearly all actives have a fitted effect of over 45% in size. Also: potency is read from the fitted curve at half-maximal effect. In short, it runs like this:
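Multiplexed cytotoxicity read-out for the CAR antagonist screen: double-stable HepG2-CYP2B6-hCAR cells co-treated with 50 nM CITCO (final) and compound over 15 concentrations, incubated 23 hr, then assessed by CellTiter-Fluor fluorescence.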

Test [4] deals with Nuclear receptor subfamily 1 group I member 3 (Homo sapiens) (UniProt Q14994). The experiment in a line: qHTS assay to identify small molecule antagonists of the constitutive androstane receptor (CAR) signaling pathway (AID 1224838). Also: nearly all actives have a fitted effect of over 40% in size. Also: potency is read from the fitted curve at half-maximal effect. In short, it runs like this: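 Compounds were titrated across 15 concentrations onto HepG2 cells double-stably expressing hCAR and a CYP2B6-2.2kb reporter, together with 50 nM CITCO (final). After 24 h at 37 C, luciferase activity was measured by luminescence.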

Test [5] has the same target. The experiment in a line: qHTS assay to identify small molecule agonists of the constitutive androstane receptor (CAR) signaling pathway (AID 1224839). Also: nearly all actives have a fitted effect of over 15% in size. Also: potency is read from the fitted curve at half-maximal effect. As to activation: series mostly up to about 92 µM. In short, it runs like this: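 Readout: firefly luciferase luminescence via ONE-Glo. System: HepG2 double-stable for hCAR and CYP2B6-2.2kb. Conditions: 15-point compound titration, PK11195 at 0.75 uM final, 24 h incubation.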

Test [6] is described as follows: qHTS assay to identify small molecule antagonists of the estrogen related receptor signaling pathway with the pleiotropic PPARgamma coactivator (PGC) from Tox21 10K library - cell viability counter screen (AID 1224840; active = well fitted cell-killing curve with a large enough effect in the repeat runs, not every such curve was filed as active; also: nearly all actives have a fitted effect of over 40% in size). The method in brief: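 Step one, plate 2,000 PGC/ERR cells per well; step two, incubate 6 h at 37 C/5% CO2; step three, pin-transfer compounds; step four, incubate 17.5 h; step five, add CellTiter-Fluor and read fluorescence after 30 min.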

Test [7] in a line: qHTS assay to identify small molecule antagonists of the estrogen related receptor (ERR) signaling pathway from Tox21 library - cell viability counter screen (AID 1224834). Also: nearly all actives have a fitted effect of over 30% in size. In short, it runs like this:
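Cytotoxicity of test substances is gauged in the same ERR cells used for the antagonist screen, after 17.5 h of compound treatment at 37 C, by CellTiter-Fluor fluorescence measured after 30 min.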

Test [8] can be described thus: qHTS assay to identify small molecule antagonists of the estrogen related receptor signaling pathway with the pleiotropic PPARgamma coactivator (PGC) from Tox21 10K library (AID 1224841; call rule not given here; also: actives are mostly falling curves and most rising ones were filed inactive; nearly all actives have a fitted effect of over 50% in size; also: potency is read from the fitted curve at half-maximal effect; as to activity, negative = inhibition: series mostly up to about 92 µM). In short, it runs like this: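 Antagonism in this quantitative HTS is taken from loss of luciferase signal in PGC/ERR cells. Cells (2,000/well) are treated with compounds in DMSO after a 6 h settling period and read by One-Glo luminescence after 18 h.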

The nature of test [9]: qHTS assay to identify small molecule agonists of the estrogen related receptor signaling pathway with the pleiotropic PPARgamma coactivator (PGC) from Tox21 10K library (AID 1224842). Also: nearly all actives have a fitted effect of over 15% in size. Also: potency is read from the fitted curve at half-maximal effect. In short, it runs like this:
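PGC/ERR reporter cell line, 2,000 cells per well, incubated 6 h at 37 C before 23 nL compound in DMSO was added. After 18 h at 37 C, One-Glo luminescence read following 30 min at room temperature.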

Records with an inconclusive call do not appear. A number with no mark means an inactive call. The source made the active and inactive calls. Unless noted, calls follow the shape of the dose curve; as a rule, active = well fitted curve in the direction sought with a large enough effect in the repeat runs; inconclusive = weak or mixed curves; inactive = no such curve, though single readings can be large; an effect the other way counts as inactive or inconclusive.
% is scaled to controls: 0 for no effect and ±100 for the full control effect.

Luciferin 4-monooxygenase (Photinus pyralis), sequence (P08659 whole entry, looked up): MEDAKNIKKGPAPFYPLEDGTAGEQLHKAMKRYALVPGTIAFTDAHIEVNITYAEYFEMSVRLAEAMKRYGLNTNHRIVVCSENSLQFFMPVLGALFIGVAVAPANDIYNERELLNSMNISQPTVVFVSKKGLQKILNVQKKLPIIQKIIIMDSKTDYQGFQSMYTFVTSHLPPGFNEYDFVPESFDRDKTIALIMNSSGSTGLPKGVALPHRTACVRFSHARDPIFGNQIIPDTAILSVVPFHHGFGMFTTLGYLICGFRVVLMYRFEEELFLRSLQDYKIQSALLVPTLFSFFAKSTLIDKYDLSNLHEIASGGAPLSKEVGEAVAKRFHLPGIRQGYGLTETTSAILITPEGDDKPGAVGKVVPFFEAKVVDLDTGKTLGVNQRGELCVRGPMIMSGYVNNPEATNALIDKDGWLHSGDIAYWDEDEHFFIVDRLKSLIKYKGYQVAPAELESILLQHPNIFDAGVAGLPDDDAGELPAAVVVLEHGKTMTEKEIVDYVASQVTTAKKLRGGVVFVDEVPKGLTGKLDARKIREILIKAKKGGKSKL
Nuclear receptor subfamily 1 group I member 3 (Homo sapiens), sequence (Q14994 whole entry, looked up): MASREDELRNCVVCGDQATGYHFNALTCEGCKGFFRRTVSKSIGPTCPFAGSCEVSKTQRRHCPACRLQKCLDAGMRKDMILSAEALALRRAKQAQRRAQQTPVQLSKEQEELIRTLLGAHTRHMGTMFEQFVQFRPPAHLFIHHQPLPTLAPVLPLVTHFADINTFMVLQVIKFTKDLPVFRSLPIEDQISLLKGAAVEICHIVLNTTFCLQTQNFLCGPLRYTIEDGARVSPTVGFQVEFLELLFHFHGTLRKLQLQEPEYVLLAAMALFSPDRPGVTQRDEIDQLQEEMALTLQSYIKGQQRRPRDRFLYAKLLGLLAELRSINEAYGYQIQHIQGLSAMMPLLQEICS

On to `COc1ccc2nc(NC(=O)Nc3ccccc3)sc2c1`, for which the Potency in test [1] was 0.389 µM (active); in test [5], 10.6 µM (active). Besides, the Potency entry in [2], in [3], in test [4] and in test [6] was “inactive” each time.

For the compound `OCC(CBr)(CBr)CBr`, the Potency result in test [7], in [2], in [4] and in [6] was “inactive” each time.

Turning to `O=C1CCN(c2ccccc2)N1`, the Potency entry in [1], in [2], in test [4], in test [5], in test [6] and in test [8] was “inactive” throughout. In test [9], the Potency entry was “inactive”.

On to `CC(=O)Oc1cc(C(C)C)c(OCCN(C)C)cc1C`, for which the Potency entry in test [7], in test [3], in test [4] and in test [6] was “inactive” each time.

For the compound `CCCCCCOc1ccc(N)cc1`, the Potency is 31.7 µM (active) in test [1], 27.3 µM (active) in [5] and 12.2 µM (active) in [9]. Besides, the Potency result in test [2], in test [4], in [6] and in test [8] was “inactive” in each case.

Turning to `CN(C)C(=O)NC1(c2ccccc2)CCN(CCC[C@]2(c3ccc(Cl)c(Cl)c3)CCCN(C(=O)c3ccccc3)C2)CC1`, the activity change, negative = inhibition in test [1] was -2.4% [at 23.6 µM]. The viability change, negative = cytotoxic in test [2] is -28.7% [at 19 µM]. In addition, the activity, negative = inhibition in test [4] is -20.2% [at 19 µM]. The activation in test [5] is -6.21% [at 19 µM].

With `CCCCNC(=S)NCCCC`, the Potency entry in test [1], in test [5] and in test [9] was “inactive” each time. Further, the Potency in test [3] and in test [4] was 48.6 µM (active) throughout.

Take `NC1=NCC2c3ccccc3Cc3ccccc3N12` (centres undefined): the Potency entry in test [7], in test [2], in test [4], in [5] and in [6] was “inactive” in each case.

Turning to `O=Cc1ccc(O)c(O)c1O`, the Potency result in test [1], in [2], in test [3], in test [4], in [5] and in test [6] was “inactive” each time.

As for `CCc1cc(Cl)c(OC)c(C(=O)NC[C@@H]2CCCN2CC)c1O`, the Potency result in test [7], in test [4], in test [5], in test [6], in test [8] and in test [9] was “inactive” throughout.

Regarding `CN1CCN(N)CC1`, the Potency entry in [7], in [2], in test [4], in [5] and in test [6] was “inactive” each time.

Regarding `CC(C)C1=CC2=CC[C@@H]3[C@](C)(CCC[C@@]3(C)C(=O)O)[C@H]2CC1`, the Potency entry in [2], in [3], in test [4], in test [5], in test [6] and in [9] was “inactive” in each case.

On to `Cc1cc(NS(=O)(=O)c2ccc(N)cc2)nc(C)n1`, for which the Potency result in test [7], in test [3], in test [4] and in test [6] was “inactive” in each case. Further, in test [5], the Potency is 11.9 µM (active).

On to `NS(=O)(=O)c1cc(-c2nn[nH]n2)c(NCc2cccs2)cc1Cl`, for which the Potency result in test [3], in test [5] and in [6] was “inactive” in each case. In addition, in test [4], the Potency was 23.7 µM (active).

With `O=C1CCCCCCCCCCC(=O)OCCO1`, the Potency result in test [7], in [2], in [4], in test [5] and in test [6] was “inactive” each time.

With `CCOC(=O)COc1ccc2c(c1)CC(NCC(O)c1cccc(Cl)c1)CC2` (centres undefined), the Potency result in [1], in [4], in test [5] and in test [8] was “inactive” each time.

With `C1CCOC1`, the Potency entry in [7], in test [2], in test [4], in test [6], in test [8] and in [9] was “inactive” throughout.

Turning to `CC[C@H]1CC[C@H](NCc2cc3c(cc2OC)[C@H]2C[C@H]2C(=O)N3C)[C@H](c2ccccc2)N1`, the Potency entry in test [1] and in [9] was “inactive” each time. Moreover, the Potency in test [8] was 21.7 µM (active).

Consider `O=C(CC(=O)C(F)(F)F)c1ccccc1`, for which the Potency result in [2], in test [3], in [4] and in test [8] was “inactive” each time. For the same compound, the values for the Potency in test [5] and in test [9] were 55.3 µM (active) and 6.2 µM (active), respectively.

For `CCC(=O)O[C@]1(C(=O)SCF)[C@H](C)C[C@H]2[C@@H]3C[C@H](F)C4=CC(=O)C=C[C@]4(C)[C@@]3(F)[C@@H](O)C[C@@]21C`, the Potency result in [7], in test [3], in test [4], in test [6] and in test [8] was “inactive” each time.

`ClC(Cl)Cl`: the Potency entry in [7], in [2], in test [5] and in test [6] was “inactive” in each case.

Turning to `COc1ccc(Nc2ccc(OC)cc2)cc1`, the results for the Potency in [1] and in test [5] were 20.4 µM (active) and 17.5 µM (active), respectively. Also, the Potency entry in test [2], in test [3], in test [4] and in test [6] was “inactive” throughout.

Turning to `O=C1Nc2ccc([N+](=O)[O-])cc2C1=O`, the Potency result in test [1], in [2], in [3], in [4], in test [5] and in test [6] was “inactive” throughout.

For the compound `CC1(C)O[C@@H]2C[C@H]3[C@@H]4CCC5=CC(=O)CC[C@]5(C)[C@@]4(F)[C@@H](O)C[C@]3(C)[C@]2(C(=O)CCl)O1`, the Potency result in test [7], in test [3], in test [4], in test [5] and in test [6] was “inactive” throughout.

With `O=C(C(Cl)Cl)N1CCOC12CCCCC2`, the Potency entry in [7], in test [4], in [6], in [8] and in test [9] was “inactive” throughout.

In the case of `Cc1ccccc1C(=O)Nc1ccc(C(=O)N2CCCC(O)c3cc(Cl)ccc32)c(C)c1` (centres undefined), the Potency result in [2], in test [3], in [4], in test [5], in test [6] and in [8] was “inactive” in each case. The Potency entry in [9] is “inactive”.

Turning to `OCc1c2ccccc2cc2ccccc12`, the Potency result in [7], in [2], in test [4] and in [6] was “inactive” throughout. Besides, in [8], the Potency was 68.8 µM (active).

Turning to `ICCc1ccccc1`, the Potency result in test [7], in test [2], in [3], in test [6], in test [8] and in [9] was “inactive” each time.

As to `CCCCc1ccc2nc(NC(=O)OC)[nH]c2c1`, the Potency result in [2], in test [4], in test [6] and in test [8] was “inactive” throughout. In addition, the Potency in test [5] is 5.96 µM (active).

Turning to `CC(C)(C)c1cccc(O)c1`, the Potency result in test [7], in [2], in test [3], in test [6] and in [8] was “inactive” each time.

Regarding `Cc1ccc([N+](=O)[O-])c(N)c1`, the Potency result in test [2], in [3], in test [4], in [5], in test [6] and in test [8] was “inactive” each time. Besides, in test [9], the Potency result was “inactive”.
